Measurements as given in PubChem BioAssay (EPA / NIEHS).
Results filed as inconclusive are left out. The source made the active and inactive calls. The calls were made as follows, unless noted: active = hit-call score of the fitted dose curve at least 0.9, where 1 is the maximum; inactive = score below 0.9.

Assays:
[1] = target: Paired box protein Pax-6 (Homo sapiens) (UniProt P26367); assay: ATG_Pax6_CIS: Attagene CIS-FACTORIAL HepG2 Assay for human Paired Box 6 (PAX6) (AID 2282956); conditions: HepG2 CIS-FACTORIAL PAX6 reporter transcription, RNA readout; actives raise or lower the signal
Chain of Paired box protein Pax-6 (Homo sapiens) (P26367 whole entry, looked up): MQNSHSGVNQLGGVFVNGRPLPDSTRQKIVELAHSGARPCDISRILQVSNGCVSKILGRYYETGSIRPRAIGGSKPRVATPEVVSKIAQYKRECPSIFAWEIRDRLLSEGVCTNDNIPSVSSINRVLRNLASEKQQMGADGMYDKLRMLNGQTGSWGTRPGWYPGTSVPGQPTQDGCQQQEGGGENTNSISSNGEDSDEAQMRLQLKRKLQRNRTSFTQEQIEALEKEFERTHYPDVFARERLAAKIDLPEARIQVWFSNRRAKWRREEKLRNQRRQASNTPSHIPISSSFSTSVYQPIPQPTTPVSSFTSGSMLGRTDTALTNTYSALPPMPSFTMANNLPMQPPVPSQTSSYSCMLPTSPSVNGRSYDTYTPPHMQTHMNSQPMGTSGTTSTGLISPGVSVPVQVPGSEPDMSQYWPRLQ
Outline: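 Fluorescent RT-PCR products separated by capillary electrophoresis report PAX6-linked promoter mRNA in HepG2 cells 24 h post-dose. Curves fitted bidirectionally, DMSO as negative control.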

[2] = ATG_PXRE_CIS: Attagene CIS-FACTORIAL HepG2 Assay for human Pregnane X Receptor Element (PXRE) (AID 2282957); conditions: HepG2 Attagene CIS-FACTORIAL PXRE reporter, mRNA; actives raise or lower the signal
Outline: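 Endogenous transcription factor activity in HepG2 was gauged through induction of reporter mRNA driven by a cis-regulating promoter element, sampled 24 h post-treatment. Activity was fitted in both directions against DMSO negative control.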

[3] = ATG_Sox_CIS: Attagene CIS-FACTORIAL HepG2 Assay for human SRY-box transcription factor (SOX) (AID 2282960); conditions: HepG2 Attagene cis-factorial SOX reporter, mRNA; actives raise or lower the signal
Outline: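 Using transiently transfected HepG2 cells, reporter transcription driven by cis elements was assessed 24 h after dosing. Signal was fluorescence of capillary-separated RT-PCR products, with DMSO defining baseline activity.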

[4] = target: Transcription factor Sp1 (Homo sapiens) (UniProt P08047); assay: ATG_Sp1_CIS: Attagene CIS-FACTORIAL HepG2 Assay for human Specificity Protein 1 (Sp1) (AID 2282961); conditions: HepG2 Sp1 cis-reporter transcription, actives raise or lower the signal
Chain of Transcription factor Sp1 (Homo sapiens) (P08047 whole entry, looked up): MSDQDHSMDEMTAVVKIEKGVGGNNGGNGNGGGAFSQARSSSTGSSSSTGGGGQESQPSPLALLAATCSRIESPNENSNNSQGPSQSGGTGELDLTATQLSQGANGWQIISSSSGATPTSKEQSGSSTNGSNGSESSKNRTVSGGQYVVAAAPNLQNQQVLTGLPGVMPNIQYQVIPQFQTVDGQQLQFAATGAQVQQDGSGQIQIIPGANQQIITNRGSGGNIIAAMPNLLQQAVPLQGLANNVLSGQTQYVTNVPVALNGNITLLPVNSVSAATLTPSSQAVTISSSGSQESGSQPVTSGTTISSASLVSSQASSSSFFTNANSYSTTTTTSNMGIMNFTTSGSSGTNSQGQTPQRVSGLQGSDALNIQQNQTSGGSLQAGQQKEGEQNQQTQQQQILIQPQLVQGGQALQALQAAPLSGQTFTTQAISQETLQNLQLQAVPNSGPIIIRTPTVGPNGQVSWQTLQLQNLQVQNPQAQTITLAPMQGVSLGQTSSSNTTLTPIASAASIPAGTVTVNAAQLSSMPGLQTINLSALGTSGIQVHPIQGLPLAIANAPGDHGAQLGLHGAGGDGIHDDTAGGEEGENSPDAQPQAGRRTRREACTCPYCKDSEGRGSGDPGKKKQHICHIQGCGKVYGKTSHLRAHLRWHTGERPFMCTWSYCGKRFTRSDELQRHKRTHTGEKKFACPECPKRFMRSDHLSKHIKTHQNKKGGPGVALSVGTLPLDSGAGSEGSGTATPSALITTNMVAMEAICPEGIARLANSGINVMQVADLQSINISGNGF
Outline: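 After transient transfection of HepG2 cells with cis-promoter reporter units and 24 h chemical treatment, reporter transcripts were quantified by RT-PCR and capillary electrophoresis fluorescence. Gain- and loss-of-signal fitted against DMSO.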

[5] = ATG_SREBP_CIS: Attagene CIS-FACTORIAL HepG2 Assay for human Sterol Regulatory Element Binding (SREBP) (AID 2282962); conditions: HepG2 Attagene cis-factorial SREBP reporter, mRNA; actives raise or lower the signal
Outline: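 Endogenous factor activity is measured in HepG2 through multiplexed reporter units under cis-element control. Following a 24 h incubation, reporter transcripts are reverse-transcribed, PCR-amplified and sized by capillary electrophoresis; activity is fitted in both directions relative to DMSO.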

[6] = ATG_TA_CIS: Attagene CIS-FACTORIAL HepG2 Assay for human TA Basal Promoter (AID 2282964); conditions: HepG2 Attagene CIS-factorial TA basal promoter reporter; actives raise or lower the signal
Outline: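 HepG2 cells transiently transfected with multiplexed cis-promoter reporter units, dosed 24 h. Reporter mRNA measured by RT-PCR, 6-FAM labelling, HpaI digestion and capillary electrophoresis; bidirectional fit versus DMSO baseline, serving as background control.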

[7] = ATG_TCF_b_cat_CIS: Attagene CIS-FACTORIAL HepG2 Assay for human T-Cell-Factor with beta-catenin (TCF/b-cat) (AID 2282965); conditions: HepG2 TCF/beta-catenin cis-reporter transcription, actives raise or lower the signal
Outline: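 Cells of the HepG2 line carry transiently transfected reporter units whose promoters respond to endogenous factors. Twenty-four hours post-dosing, reporter mRNA induction is measured by fluorescent RT-PCR and capillary electrophoresis, with DMSO as baseline.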

[8] = ATG_TAL_CIS: Attagene CIS-FACTORIAL HepG2 Assay for human TAL Basal Promoter (AID 2282966); conditions: HepG2 Attagene cis-factorial TAL promoter reporter; actives raise or lower the signal;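 also: background control endpoint measuring basal TAL promoter reporter mRNA not a specific factor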
Outline: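 Endogenous transcription-factor activity is sensed in HepG2 cells through transfected cis-promoter reporter constructs. After 24 h dosing, reporter transcripts are quantified by RT-PCR and capillary electrophoresis. Gain or loss of signal is fitted relative to DMSO.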

[9] = ATG_TGFb_CIS: Attagene CIS-FACTORIAL HepG2 Assay for human Transforming Growth Factor (TGF) (AID 2282967); conditions: HepG2 Attagene CIS TGFb reporter, mRNA transcription; actives raise or lower the signal
Outline: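 HepG2 cells transiently transfected with cis-promoter-driven multiplexed reporter units; 24 h compound exposure. Reporter mRNA measured by RT-PCR, 6-FAM labeling, HpaI digestion and capillary electrophoresis; bidirectional fit versus DMSO baseline.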

[10] = target: Nuclear receptor subfamily 1 group I member 3 (Homo sapiens) (UniProt Q14994); assay: ATG_CAR_TRANS: Attagene TRANS-FACTORIAL HepG2 Assay for human Constitutive Androstane Receptor (CAR) (AID 2282969; active = hit-call score of the fitted dose curve at least 0.9, where 1 is the maximum;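 also: activators raise reporter mRNA above DMSO so AC50 marks induction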); conditions: HepG2 Attagene TRANS-FACTORIAL CAR reporter
Chain of Nuclear receptor subfamily 1 group I member 3 (Homo sapiens) (Q14994 whole entry, looked up, the tested form may be a part): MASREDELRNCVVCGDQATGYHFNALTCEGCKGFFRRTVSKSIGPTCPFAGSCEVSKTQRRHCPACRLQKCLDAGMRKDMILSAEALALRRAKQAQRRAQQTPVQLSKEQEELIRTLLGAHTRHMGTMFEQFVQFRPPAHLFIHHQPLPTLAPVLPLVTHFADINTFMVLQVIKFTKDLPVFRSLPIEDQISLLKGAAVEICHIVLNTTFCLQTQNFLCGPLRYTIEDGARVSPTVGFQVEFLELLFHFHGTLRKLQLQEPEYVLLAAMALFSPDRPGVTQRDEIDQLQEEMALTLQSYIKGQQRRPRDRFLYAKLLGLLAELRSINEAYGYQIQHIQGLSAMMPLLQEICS
Outline: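 Transiently transfected HepG2, multiplex TRANS reporters (CAR-Gal4 chimera driving GAL4-UAS reporter). 24 h dosing. Readout: reporter transcript by RT-PCR + capillary electrophoresis, fluorescence intensity; positive direction vs DMSO.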

[11] = target: X-box-binding protein 1 (Homo sapiens) (UniProt P17861); assay: ATG_Xbp1_CIS: Attagene CIS-FACTORIAL HepG2 Assay for human X-box Binding Protein 1 (XBP1) (AID 2282972); conditions: HepG2 XBP1 cis-element reporter, Attagene multiplex; actives raise or lower the signal
Chain of X-box-binding protein 1 (Homo sapiens) (P17861 whole entry, looked up): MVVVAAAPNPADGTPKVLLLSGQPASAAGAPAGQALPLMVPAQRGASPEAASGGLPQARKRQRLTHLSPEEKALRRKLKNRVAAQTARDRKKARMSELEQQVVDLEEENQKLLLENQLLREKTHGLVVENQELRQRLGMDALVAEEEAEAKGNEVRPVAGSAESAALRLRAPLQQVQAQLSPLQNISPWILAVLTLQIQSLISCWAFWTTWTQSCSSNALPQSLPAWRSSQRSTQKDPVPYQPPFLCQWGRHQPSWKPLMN
Outline: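 Multiplexed cis-reporter readout in transfected HepG2 liver cells. Exposure lasted 24 hours. Activity in either direction was fitted against DMSO as negative control and baseline.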

[12] = ATG_VDRE_CIS: Attagene CIS-FACTORIAL HepG2 Assay for human Vitamin D Receptor Element (VDRE) (AID 2282968); conditions: HepG2 VDRE cis-reporter transcription, actives raise or lower the signal
Outline: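 Compounds were applied for 24 h to HepG2 cells transfected with promoter-regulated reporter units. Total RNA was reverse-transcribed, and reporter amplicons were fluorescently labelled and sized by capillary electrophoresis.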

[13] = target: Estrogen receptor (Homo sapiens) (UniProt P03372); assay: ATG_ERa_TRANS: Attagene TRANS-FACTORIAL HepG2 Assay for human Estrogen Receptor alpha (ERa) (AID 2282970; active = hit-call score of the fitted dose curve at least 0.9, where 1 is the maximum); conditions: HepG2 Attagene TRANS ERa GAL4 reporter, mRNA
Chain of Estrogen receptor (Homo sapiens) (P03372 whole entry, looked up, the tested form may be a part): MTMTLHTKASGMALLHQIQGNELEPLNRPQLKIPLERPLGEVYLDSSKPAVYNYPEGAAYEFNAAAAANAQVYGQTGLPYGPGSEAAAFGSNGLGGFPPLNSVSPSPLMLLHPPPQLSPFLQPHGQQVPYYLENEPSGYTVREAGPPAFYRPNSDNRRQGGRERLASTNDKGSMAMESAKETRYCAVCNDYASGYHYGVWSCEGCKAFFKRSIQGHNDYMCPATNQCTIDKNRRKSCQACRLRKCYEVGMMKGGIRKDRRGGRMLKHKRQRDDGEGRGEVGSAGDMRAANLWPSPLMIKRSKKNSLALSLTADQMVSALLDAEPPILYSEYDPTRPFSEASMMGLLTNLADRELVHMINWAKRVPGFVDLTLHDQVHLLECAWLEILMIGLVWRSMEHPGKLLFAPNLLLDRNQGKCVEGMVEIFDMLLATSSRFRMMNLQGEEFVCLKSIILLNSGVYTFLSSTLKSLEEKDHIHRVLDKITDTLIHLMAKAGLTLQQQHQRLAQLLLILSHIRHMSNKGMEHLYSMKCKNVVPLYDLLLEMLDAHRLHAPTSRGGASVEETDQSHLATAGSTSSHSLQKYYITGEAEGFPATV
Outline: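 Transfected HepG2 cells carrying GAL4-UAS-driven reporter units were dosed for 24 hours. Total RNA was reverse-transcribed, reporter sequences PCR-amplified, FAM-labelled, HpaI-digested and resolved by capillary electrophoresis. Increases over DMSO control defined activity.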

[14] = ATG_M_19_TRANS: Attagene TRANS-FACTORIAL HepG2 Assay for M19 Transcription Factor (Internal Marker) (AID 2282974; active = hit-call score of the fitted dose curve at least 0.9, where 1 is the maximum); conditions: HepG2 Attagene TRANS-FACTORIAL M19 internal marker reporter
Outline: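 Gain-of-signal in reporter mRNA, relative to DMSO, was scored from capillary electrophoresis fluorescence. HepG2 cells carried transiently transfected multiple reporter transcription units and were incubated with test chemicals for 24 h.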

[15] = ATG_GAL4_TRANS: Attagene TRANS-FACTORIAL HepG2 Assay for GAL4 (Internal Marker) (AID 2282976; active = hit-call score of the fitted dose curve at least 0.9, where 1 is the maximum); conditions: HepG2 Attagene TRANS GAL4 internal marker reporter
Outline: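 Fluorescence from capillary electrophoresis of labelled RT-PCR products quantifies reporter mRNA induction after 24 h dosing of HepG2 cells carrying transfected GAL4-UAS reporter transcription units. Vehicle DMSO serves as baseline.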

[16] = target: Estrogen-related receptor gamma (Homo sapiens) (UniProt P62508); assay: ATG_ERRg_TRANS: Attagene TRANS-FACTORIAL HepG2 Assay for human Estrogen-Related Receptor gamma (ERRg) (AID 2282977; active = hit-call score of the fitted dose curve at least 0.9, where 1 is the maximum;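 also: hits increase reporter signal over DMSO so potencies reflect activators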); conditions: HepG2 Attagene TRANS reporter, ERRg transactivation
Chain of Estrogen-related receptor gamma (Homo sapiens) (P62508 whole entry, looked up, the tested form may be a part): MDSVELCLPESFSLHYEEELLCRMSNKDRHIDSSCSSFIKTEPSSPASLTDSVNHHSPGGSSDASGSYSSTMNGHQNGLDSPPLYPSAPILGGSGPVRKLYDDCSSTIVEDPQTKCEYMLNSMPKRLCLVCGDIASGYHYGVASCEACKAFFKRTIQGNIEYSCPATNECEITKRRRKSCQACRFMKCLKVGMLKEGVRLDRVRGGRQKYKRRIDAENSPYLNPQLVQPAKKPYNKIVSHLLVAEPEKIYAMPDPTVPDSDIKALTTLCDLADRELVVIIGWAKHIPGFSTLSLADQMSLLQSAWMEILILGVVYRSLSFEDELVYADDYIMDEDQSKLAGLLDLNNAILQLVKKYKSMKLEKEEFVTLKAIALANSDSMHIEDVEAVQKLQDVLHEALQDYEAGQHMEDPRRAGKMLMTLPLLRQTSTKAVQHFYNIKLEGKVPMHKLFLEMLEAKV
Outline: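 Induction of reporter transcripts through a chimeric NR-Gal4 protein is quantified in transfected human HepG2 liver cells after 24 h chemical exposure, using RT-PCR with capillary electrophoresis detection and DMSO as baseline.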

[17] = target: Signal transducer and activator of transcription 3 (Homo sapiens) (UniProt P40763); assay: ATG_STAT3_CIS: Attagene CIS-FACTORIAL HepG2 Assay for human Signal Transducer and Activator of Transcription 3 (STAT3) (AID 2282963); conditions: HepG2, Attagene cis-factorial STAT3 reporter transcription; actives raise or lower the signal
Chain of Signal transducer and activator of transcription 3 (Homo sapiens) (P40763 whole entry, looked up, the tested form may be a part): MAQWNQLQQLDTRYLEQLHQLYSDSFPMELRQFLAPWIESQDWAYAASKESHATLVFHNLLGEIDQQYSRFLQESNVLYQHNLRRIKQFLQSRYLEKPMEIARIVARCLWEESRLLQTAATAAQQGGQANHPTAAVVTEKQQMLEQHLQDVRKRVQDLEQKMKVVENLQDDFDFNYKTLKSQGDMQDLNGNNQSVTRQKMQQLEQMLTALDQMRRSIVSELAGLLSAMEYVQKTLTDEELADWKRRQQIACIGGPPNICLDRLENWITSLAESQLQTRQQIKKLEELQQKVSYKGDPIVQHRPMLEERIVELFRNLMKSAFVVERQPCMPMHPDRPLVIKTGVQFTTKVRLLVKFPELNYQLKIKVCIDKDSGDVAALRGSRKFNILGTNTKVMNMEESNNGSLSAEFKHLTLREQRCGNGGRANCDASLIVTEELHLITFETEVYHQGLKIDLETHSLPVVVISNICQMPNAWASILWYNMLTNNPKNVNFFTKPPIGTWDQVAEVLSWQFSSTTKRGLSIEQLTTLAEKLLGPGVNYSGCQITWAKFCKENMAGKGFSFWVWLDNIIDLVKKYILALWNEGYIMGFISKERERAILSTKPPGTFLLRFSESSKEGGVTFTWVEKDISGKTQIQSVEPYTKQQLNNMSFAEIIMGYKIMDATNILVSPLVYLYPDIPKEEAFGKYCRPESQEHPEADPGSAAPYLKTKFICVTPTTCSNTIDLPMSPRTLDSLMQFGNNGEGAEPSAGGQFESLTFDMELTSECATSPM
Outline: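 Fluorescence intensity of 6-FAM-labelled reporter fragments, separated by capillary electrophoresis after RT-PCR, gave the signal. Cells were HepG2 transfected with cis-element reporter units and treated 24 h; fitting was bidirectional relative to DMSO.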

[18] = ATG_RORE_CIS: Attagene CIS-FACTORIAL HepG2 Assay for human RAR-related Orphan Receptor Element (RORE) (AID 2282959); conditions: HepG2 Attagene cis-factorial RORE reporter, mRNA; actives raise or lower the signal
Outline: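 Measured here: transcript induction of a cis-regulated reporter in HepG2 cells transiently transfected via FuGene 6. After 24 h, RNA was processed by RT-PCR and fluorescent capillary electrophoresis; DMSO defined baseline activity.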

Measured: AC50

O=[N+]([O-])c1cc(C(F)(F)F)ccc1Cl
active: [2] 12.7 µM
inactive: [1] | [3] | [4] | [5] | [6] | [7] | [8] | [9] | [10] | [11]

Cc1ncc([N+](=O)[O-])n1C
inactive: [1] | [3] | [4] | [5] | [6] | [7] | [8] | [9] | [12] | [10] | [13] | [11] | [14] | [15] | [16]
active: [2] 53.2 µM

C=O
active: [2] 27.7 µM
inactive: [1] | [3] | [4] | [5] | [17] | [7] | [8] | [9] | [12] | [10] | [11] | [14] | [15] | [16]

OC[C@H]1O[C@H](O[C@]2(CCl)O[C@H](CCl)[C@@H](O)[C@@H]2O)[C@H](O)[C@@H](O)[C@H]1Cl
inactive: [1] | [2] | [18] | [3] | [4] | [5] | [6] | [7] | [8] | [9] | [12] | [11] | [14]

CNC[C@H](O)c1cccc(O)c1
active: [2] 34.2 µM
inactive: [1] | [4] | [5] | [17] | [6] | [7] | [8] | [9] | [12] | [10] | [11] | [14] | [15]

COC(C)CCO (stereo not given)
active: [2] 26.6 µM | [7] 187 µM | [12] 65.3 µM
inactive: [1] | [18] | [3] | [5] | [17] | [6] | [8] | [9] | [10] | [11]

CC(=O)/C=C/C1=C(C)CCCC1(C)C
active: [2] 1.42 µM | [12] 3.58 µM
inactive: [1] | [4] | [5] | [17] | [6] | [7] | [8] | [9] | [13] | [11]

CCCCCCCCCCCCCCCC(=O)O
inactive: [1] | [5] | [17] | [6] | [7] | [8] | [9] | [12] | [10] | [11] | [15]
active: [2] 25.3 µM

CC(C)=CCCC(C)CC=O (stereo not given)
inactive: [1] | [2] | [18] | [4] | [5] | [17] | [7] | [8] | [9] | [12] | [11] | [14]

CC(C)=CCC[C@H](C)CC=O
inactive: [1] | [18] | [3] | [5] | [17] | [6] | [7] | [8] | [9] | [12] | [11] | [15]
active: [2] 45.3 µM

O=CCCc1ccccc1
inactive: [1] | [4] | [5] | [17] | [6] | [7] | [8] | [9] | [12] | [11] | [14]
active: [2] 23.6 µM

CCCCCCCCCCCCCC(=O)O
inactive: [1] | [2] | [18] | [3] | [17] | [7] | [8] | [9] | [12] | [11] | [15] | [16]
active: [5] 54.9 µM

CC1CCC2CC1C2(C)C (stereo not given)
inactive: [1] | [2] | [18] | [3] | [4] | [5] | [6] | [7] | [8] | [9] | [10] | [11] | [14]

CCCCCCOC(=O)CCCCC
inactive: [1] | [2] | [18] | [3] | [4] | [5] | [17] | [7] | [9] | [12] | [11] | [14] | [15]

CN(C)c1ccc(O)c2c1C[C@H]1C[C@H]3[C@H](N(C)C)C(=O)C(C(N)=O)=C(O)[C@@]3(O)C(=O)C1=C2O
inactive: [1] | [2] | [18] | [3] | [4] | [5] | [17] | [7] | [8] | [9] | [12] | [10] | [11] | [14]

CCCc1ccccc1O
active: [2] 56 µM
inactive: [1] | [18] | [4] | [5] | [17] | [6] | [7] | [8] | [9] | [12] | [10] | [11] | [15]

C=CC(=O)OCCOCCOCC
active: [1] 68.4 µM | [2] 27 µM | [11] 135 µM
inactive: [3] | [4] | [5] | [17] | [6] | [7] | [8] | [9] | [14] | [16]

CC1(C)[C@@H]2CC[C@@]1(C)[C@H](O)C2
inactive: [1] | [2] | [18] | [3] | [4] | [5] | [6] | [7] | [8] | [9] | [11] | [14]

CC(=O)Nc1ccc(CC(=O)O)cc1
inactive: [1] | [2] | [4] | [5] | [17] | [6] | [7] | [8] | [9] | [13] | [11] | [14]

CC(C)(C#N)c1cc(Cn2cncn2)cc(C(C)(C)C#N)c1
active: [2] 14.8 µM
inactive: [1] | [18] | [4] | [5] | [17] | [6] | [7] | [8] | [9] | [12] | [11] | [15]
